PostGolgi ctrl – yeast control strain growth, post-Golgi counter-screen; efflux-deficient yeast background strain, growth absorbance A615, 16 h; inhibition, % at 10 µM; actives 5% (n = 98,000)
DAT uptake mod – modulates human dopamine transporter uptake under cocaine | LLC-PK1 hDAT cells, [14C]-dopamine uptake with cocaine IC80; actives deviate in either direction | B-score at 10 µM | actives 1.3% (n = 110,000);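 active means Z score or B-score, a plate-position-corrected score, falls beyond the plate's 99.7% confidence bounds, in either direction; inactive means both scores lie inside the 99.7% bounds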;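 further: scored against the spread of the other compound wells on the same plate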
PostGolgi yeast – growth inhibition of a yeast mutant, post-Golgi transport screen | post-Golgi transport phenotypic cell assay | inhibition, % at 10 µM | actives 0.9% (n = 98,000);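 further: yeast cells grown in 1536-well plates; yeast grown about 18 h at 30C before absorbance read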
Cav3 T inh – inhibitors of human Cav3.2 T-type calcium channel | Cav3.2-expressing cells, Fluo-4 calcium fluorescence FDSS; stronger effect = lower value | B-score at 10 µM | actives 4% (n = 100,000);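 active means single-dose well whose peak fluorescence ratio is a statistical outlier from its plate by either plate-standardised score or position-corrected B-score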
Smad3 inh – Smad3 (human) transcription factor binding inhibition | TR-FRET Smad3/Dy647-FoxH1 peptide binding, europium anti-His | inhibition, % at 25 µM | actives 0.29% (n = 88,000) | AID 630;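 active means compounds that reduce the energy-transfer binding signal between the protein and its labelled peptide by more than half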;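 further: 0% = Smad3 plus labelled peptide maximal FRET and 100% = peptide-only background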
TNAP act mid DEA – activates human TNAP at intermediate phosphate acceptor concentration | 64,000 tested, under 10 active | AID 813 | activation factor at 20 µM | purified TNAP, CDP-star luminescence, 100 mM DEA, 30 min; stronger effect = higher value; scale: 0 levamisole-inhibited, 1 vehicle-only enzyme | P05186;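 active means activation factor of at least 2 at 20 µM, relative to controls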
Target sequence (P05186 whole entry, looked up): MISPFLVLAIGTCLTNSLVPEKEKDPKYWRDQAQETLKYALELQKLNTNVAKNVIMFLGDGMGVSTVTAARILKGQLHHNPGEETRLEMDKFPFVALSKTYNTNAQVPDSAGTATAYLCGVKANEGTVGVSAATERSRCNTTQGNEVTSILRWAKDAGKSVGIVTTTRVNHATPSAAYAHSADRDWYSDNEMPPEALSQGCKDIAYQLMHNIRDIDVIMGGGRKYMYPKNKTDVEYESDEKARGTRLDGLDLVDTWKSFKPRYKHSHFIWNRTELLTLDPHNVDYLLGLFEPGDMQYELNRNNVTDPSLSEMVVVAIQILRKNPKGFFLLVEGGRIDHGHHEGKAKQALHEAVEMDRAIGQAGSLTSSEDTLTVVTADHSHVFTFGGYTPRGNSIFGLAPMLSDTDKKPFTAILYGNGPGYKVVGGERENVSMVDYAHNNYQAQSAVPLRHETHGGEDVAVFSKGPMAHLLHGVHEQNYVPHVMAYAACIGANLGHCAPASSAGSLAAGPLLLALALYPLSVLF
Numbers without * were called inactive. Rows were chosen to be rich in hits. Some 8.7% of all compounds tested hit in one or more screens of this group. Unless noted, no stated cut-off is given here; in the data, active means inhibition above about 30%; inactive means the rest.

For C=CCn1c(SCC)nc(O)cc1=O the results were PostGolgi ctrl 7, DAT uptake mod -0.28, PostGolgi yeast 15, Cav3 T inh 0.38 and Smad3 inh 9.
`CCCc1nc2ccccc2n1CCOc1ccccc1` gave PostGolgi ctrl 9, PostGolgi yeast 8, Cav3 T inh -5.3* and Smad3 inh 6.
CCOc1ccccc1NC1=C(Cl)C(=O)N(Cc2ccccc2)C1=O was read as PostGolgi ctrl 33*, DAT uptake mod 0.16, PostGolgi yeast 12 and Cav3 T inh -1.9.
Screening Cc1cc(C)n(-c2nc(Nc3ccccc3)nc(-n3nc(C)cc3C)n2)n1 returned PostGolgi ctrl 20, DAT uptake mod -0.71, PostGolgi yeast 3, Cav3 T inh 0.46, Smad3 inh 17 and TNAP act mid DEA 0.9.
Screening CCC(c1nnnn1CCOC)N1CCN(Cc2ccccc2)CC1 (stereo not given) returned PostGolgi ctrl 31*, DAT uptake mod 0.036, PostGolgi yeast -2, Cav3 T inh -0.05, Smad3 inh -1 and TNAP act mid DEA 1.
`Cc1ccc(Nc2nc(N)nc(CN3CCN(c4ccccc4)CC3)n2)cc1Cl` gave PostGolgi ctrl 30*, DAT uptake mod 1.4, PostGolgi yeast 16, Cav3 T inh -1, Smad3 inh 2 and TNAP act mid DEA 0.9.
Cc1ccc(-c2cc(C(F)F)n3ncc(C(=O)N4CCCc5ccccc54)c3n2)cc1 was read as DAT uptake mod -0.66, Cav3 T inh -0.36 and Smad3 inh 1.
`Cc1ncc(CC(=O)n2cc(C(=O)c3cc(F)ccc3O)cn2)s1` gave PostGolgi ctrl 1, DAT uptake mod -0.53, PostGolgi yeast 0, Cav3 T inh -3.4* and Smad3 inh 1.
COc1cccc(NC(=O)N2CCOCC2)c1 was read as PostGolgi ctrl 24, DAT uptake mod 0.45, PostGolgi yeast 2, Cav3 T inh 0.91, Smad3 inh -2 and TNAP act mid DEA 0.9.
`CCCOC(=O)NC(CC)COC(=O)Nc1cc(C)ccc1C` (stereo not given) gave PostGolgi ctrl 33*, DAT uptake mod 0.19, PostGolgi yeast 2, Cav3 T inh -0.86 and TNAP act mid DEA 1.
For CCOC(=O)C1=NN(c2ccc(Cl)cc2)C(c2ccccc2)CC1=O (stereo not given) the results were DAT uptake mod -0.15, Cav3 T inh -2.7 and Smad3 inh 5.
Screening Cc1nn(Cc2ccc(Cl)cc2Cl)c(C)c1NC(=O)c1sc2ccccc2c1Cl returned PostGolgi ctrl 3, DAT uptake mod 0.55, PostGolgi yeast 2 and Cav3 T inh -0.92.
`Cc1cccc(CC(Cc2nc3ccccc3[nH]2)c2nc3ccccc3[nH]2)c1` (stereo not given) gave PostGolgi ctrl 26, DAT uptake mod 1.5, PostGolgi yeast -8 and Cav3 T inh -7.1*.
`Cn1c(=O)c2c(nc(Oc3ccccc3)n2C)n(C)c1=O` gave PostGolgi ctrl -8, DAT uptake mod -0.16, PostGolgi yeast -1, Cav3 T inh 1 and Smad3 inh 0.
`CCC(=NCc1ccccc1)C1=C(O)C(C(=O)OC)C(C)(C)CC1=O` (stereo not given) gave PostGolgi ctrl 11, DAT uptake mod -0.0089, PostGolgi yeast 15, Smad3 inh -18 and TNAP act mid DEA 0.9.
Screening CCn1c(CCNC(=O)c2ccc(Cl)cc2)nnc1SCC(=O)NC1CCCC1 returned PostGolgi ctrl 1, DAT uptake mod 0.37, PostGolgi yeast -1, Cav3 T inh 0.007, Smad3 inh -8 and TNAP act mid DEA 1.
Screening CCn1c(SCC(=O)c2ccc(Cl)cc2)nnc1-c1cccs1 returned PostGolgi ctrl 18, DAT uptake mod 0.73, PostGolgi yeast 4, Cav3 T inh -0.35 and Smad3 inh -18.
Screening CCCCCc1ccc(-c2ccc(=O)[nH]n2)cc1 returned PostGolgi ctrl 31*, PostGolgi yeast -6, Smad3 inh -1 and TNAP act mid DEA 0.8.

Screens as filed in PubChem BioAssay.
